Results on 20 molecules are retold here after PubChem BioAssay (EPA / NIEHS).

Records with an inconclusive call do not appear. Active and inactive are the calls of the source. The calls were made as follows, unless noted: active = hit-call score of the fitted dose curve at least 0.9, where 1 is the maximum; inactive = score below 0.9.

System in one assay: not listed separately
Description: CCTE_Mundy_HCI_Cortical_NOG_BPCount: CCTE's Neurite Outgrowth Assay in rat cortical cells for Branch Point Count, Mundy Lab (AID 2284237).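 As to AC50: branch points counted about two days after chemical exposure.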
Settings: not given
The gist of the method: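 Measured 50.33 h after dosing, this morphology endpoint uses rat primary cortical cultures labelled for betaIII-tubulin. Branch points are quantified by high-content imaging, with DMSO as negative control and baseline.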
Take `Oc1c(Cl)cc(Cl)c(Cl)c1Cc1c(O)c(Cl)cc(Cl)c1Cl`: the half-maximal activity concentration (AC50) is 10.4 µM (active). Turning to `CN(C)CCOC(C)(c1ccccc1)c1ccccn1` (stereo not drawn), the call was inactive. The same measure, in the same setting: the same measure for `COCCOCCOCCO`: “inactive”; for `COCCc1ccc(OCC(O)CNC(C)C)cc1` (stereo not drawn): “inactive”.

Read-out in another assay: Collagen I, COL1A1 (gene 1277)
Description: BSK_MyoF_CollagenI: BioMAP Diversity Plus: MyoF Assay for Collagen I Biomarker Activity (AID 2284238). The settings on record: primary human lung fibroblasts. A digest of the protocol:
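Collagen I levels measured by ELISA on human lung fibroblast cultures 24 h post-dosing, with curve fitting in the positive direction relative to DMSO; SRB staining of parallel wells marked cytotoxicity.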
For `CN(c1nccc(=O)[nH]1)C1CCN(c2nc3ccccc3n2Cc2ccc(F)cc2)CC1`, the outcome was inactive. As to `O=C1OC2(c3ccccc31)c1ccc(O)c(Br)c1Oc1c2ccc(O)c1Br`, the outcome was inactive.

As to `CN(C)C(=S)SC(=S)N(C)C`, the result was inactive. Turning to `CCC(C)c1cc([N+](=O)[O-])cc([N+](=O)[O-])c1OC(=O)OC(C)C` (stereo not drawn), the AC50 was 2.66 µM (active). Take `CCCCOC(=O)CCCCCCCC(=O)OCCCC`: the result was inactive. For the molecule `CC1(C)C2=CCCC(C)(C)[C@]23CC[C@H]1C3`, the AC50 was 30.4 µM (active). For the molecule `O=C1OC[C@H](Cc2cccc(O)c2)[C@H]1Cc1cccc(O)c1`, the outcome was inactive. Still for that read-out and setting: for `COc1ccc(OC)c(N=Nc2c(O)ccc3ccccc23)c1` the value was “inactive”. Turning to `Oc1c(Cl)cc(Cl)c(Cl)c1Cc1c(O)c(Cl)cc(Cl)c1Cl`, the AC50 is 0.215 µM (active).

Consider `C=C(C)C(=O)OCCOCCOCCOCCOC(=O)C(=C)C`, for which the outcome was inactive. Same read-out and setting: the same measure for `IC(I)I`: “inactive”; for `C1=CC2C3C=CC(C3)C2C1` (stereo not drawn): “inactive”. On the same count and under the same terms, the same measure for `C[C@@H]1CCN(C(=O)[C@H](CCCN=C(N)N)NS(=O)(=O)c2cccc3c2NC[C@H](C)C3)[C@@H](C(=O)O)C1`: “inactive”; for `Cc1cc(CCC(=O)OCCOCCOCCOC(=O)CCc2cc(C)c(O)c(C(C)(C)C)c2)cc(C(C)(C)C)c1O`: “inactive”. Take `CC(=O)Nc1ccc(C(=O)CCl)cc1`: the concentration at half-maximal activity (AC50) was 29.5 µM (active).

Regarding `CCCCN(CCCC)C(=O)N(CCCC)CCCC`, the concentration at half-maximal activity (AC50) is 9.53 µM (active).

For the molecule `C=C(C)C(=O)OCC(CC)(COC(=O)C(=C)C)COC(=O)C(=C)C`, the AC50 is 10.2 µM (active).

System in a further assay: not listed separately
Description: CCTE_Mundy_HCI_hNP1_Casp3_7: CCTE's Caspase-Glo 3/7 Assay in human neuroprogenitor cells for Apoptosis, Mundy Lab (AID 2284240).
Settings: not given
A digest of the protocol: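 Apoptosis is scored by activated caspase-3/7 luminescence in WA09-derived neural progenitor cells, measured 26.5 h after chemical dosing. Values represent gain of signal relative to DMSO vehicle.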
In the case of `Oc1c(Cl)cc(Cl)c(Cl)c1Cc1c(O)c(Cl)cc(Cl)c1Cl`, the concentration at half-maximal activity (AC50) is 27 µM (active).

For `CN(C)CCOC(C)(c1ccccc1)c1ccccn1` (stereo not drawn), the result was inactive. Still for that read-out and setting: the same measure for `COCCOCCOCCO`: “inactive”.

For the molecule `COCCc1ccc(OCC(O)CNC(C)C)cc1` (stereo not drawn), the molecule was called inactive.

System in the next assay: not listed separately
The assay is described as follows: CCTE_Mundy_HCI_hNP1_CellTiter: CCTE's Cell Titer-Glo 2 Assay in human neuroprogenitor cells for Viability, Mundy Lab (AID 2284241; active = hit-call score of the fitted dose curve at least 0.9, where 1 is the maximum;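 as to AC50: a hit is a drop in ATP luminescence versus DMSO meaning reduced viability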).
Settings: not given
The protocol:
CCTE_Mundy_HCI_hNP1_CellTiter is a multiplexed, cell-based-readout assay that uses neural stem cells derived from a neuroepithelial cell lineage of WA09 embryonic cells with measurements taken at […] after chemical dosing in a microplate: 96-well plate.CCTE_Mundy_HCI_hNP1_CellTiter is one component of the CCTE_Mundy_HCI_hNP1_CellTiter assay. It measures cell viability related to ATP content using Luminescent Reporter.Data from the assay component CCTE_Mundy_HCI_hNP1_CellTiter was analyzed at the endpoint CCTE_Mundy_HCI_hNP1_CellTiter in the positive analysis fitting direction relative to DMSO as the negative control and baseline of activity. Using a type of viability reporter, loss -of-signal activity can be used to understand viability effects.
Human neural progenitor cells (hNP1) were obtained as cryopreserved cells from ArunA Biomedical, Athens Georgia. Cells are plated on pre-coated poly-L-ornithine/laminin clear bottom and opaque 96 well plates (day 0). Plates are placed in a 37 °C, 5% CO2 incubator for 40 to 44 hours at which time plates are removed from the incubator and 10 uL of a freshly made chemical solution is added to each well. Cell viability was based on number of cells per field or determined in sister plates using the CellTiter-Glo luminescent assay (Promega) which measures the amount of ATP present in each well. Twenty-four hours after chemical treatment, 50ul of CellTiter-Glo assay buffer was added to each well and the plate incubated for 30min at room temperature. Luminescence was then recorded in each well using a FLUOstar Optima plate reader (BMG LABTECH, Cary, NC).
`Oc1c(Cl)cc(Cl)c(Cl)c1Cc1c(O)c(Cl)cc(Cl)c1Cl`: the AC50 is 21.2 µM (active). In the case of `COCCOCCOCCO`, the result was inactive. Take `COCCc1ccc(OCC(O)CNC(C)C)cc1` (stereo not drawn): the concentration at half-maximal activity (AC50) was 2.98 µM (active).

One may read the AC50 as the concentration at which the activity in the assay is half-maximal.
